Screens deposited in PubChem BioAssay by National Center for Advancing Translational Sciences (NCATS).
Shown are actives, neighbours in structure and some others; about 12% of the full set was active somewhere.
G9a block: qHTS Assay for Inhibitors of Histone Lysine Methyltransferase G9a; G9a H3K9 monomethylation, AlphaScreen, 2 h; 350,000 tested, 8.8% active; AID 504332, 2011; Potency, µM (titrated, usually from 102 µM), usual class: inhibitors; also: nearly all actives have a fitted effect of over 75% in size
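Chemiluminescent proximity detection of H3K9 monomethylation, read after 10 min bead incubation in the dark. Reaction: 20 nM G9a, 500 nM biotin-H3K9 peptide, 20 uM SAM cofactor, 2 h, room temperature, following 15 min enzyme-compound preincubation.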
BAZ2B inh: qHTS Assay for Inhibitors of BAZ2B. 360,000 tested, 4.4% active. Potency, µM (titrated, usually from 114 µM), hits mostly inhibitors. Bromodomain adjacent to zinc finger domain protein 2B (Homo sapiens), Q9UIF8. AlphaScreen BAZ2B-H3K14Ac peptide displacement. AID 504333, 2011; also: nearly all actives have a fitted effect of over 60% in size
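BAZ2B (50 nM) with biotin-H3(5-23)K14Ac peptide (50 nM) in PBS pH 7.4, 0.01% Tween-20, preformed 30 min, then compound 30 min at room temperature; top concentration 110uM. AlphaScreen streptavidin donor/nickel chelate acceptor beads (10 ug/mL final), 20 min dark, signal read.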
Sfp inh: qHTS Assay for Inhibitors of Bacillus subtilis Sfp phosphopantetheinyl transferase (PPTase); 4'-phosphopantetheinyl transferase ffp (Bacillus subtilis), Q9F4F7; Biochemical Sfp PPTase activity, qHTS; Potency, µM, most hits filed as inhibitors; 310,000 tested, 3.5% active; AID 1490, 2009;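 also: the enzyme is Sfp with the accession as filed and its product quenches rhodamine fluorescence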
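Buffer: 50 mM Hepes-Na pH 7.6, 10 mM MgCl2, 0.01% Nonidet P-40, 0.01% BSA. Enzyme 15 nM, pre-exposed to compound 15 min; substrates then added and fluorescence change tracked over 30 min.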
JMJD2A Tudor: qHTS Assay for Inhibitors of JMJD2A-Tudor Domain; AlphaScreen JMJD2A-Tudor / H3K4me3 peptide binding; Lysine-specific demethylase 4A (Homo sapiens), O75164; Potency, µM (doses to about 114 µM), hits mostly inhibitors; AID 504339, 2011; 390,000 tested, 4.4% active; also: nearly all actives have a fitted effect of over 50% in size
Target sequence (O75164 whole entry, looked up, the tested form may be a part): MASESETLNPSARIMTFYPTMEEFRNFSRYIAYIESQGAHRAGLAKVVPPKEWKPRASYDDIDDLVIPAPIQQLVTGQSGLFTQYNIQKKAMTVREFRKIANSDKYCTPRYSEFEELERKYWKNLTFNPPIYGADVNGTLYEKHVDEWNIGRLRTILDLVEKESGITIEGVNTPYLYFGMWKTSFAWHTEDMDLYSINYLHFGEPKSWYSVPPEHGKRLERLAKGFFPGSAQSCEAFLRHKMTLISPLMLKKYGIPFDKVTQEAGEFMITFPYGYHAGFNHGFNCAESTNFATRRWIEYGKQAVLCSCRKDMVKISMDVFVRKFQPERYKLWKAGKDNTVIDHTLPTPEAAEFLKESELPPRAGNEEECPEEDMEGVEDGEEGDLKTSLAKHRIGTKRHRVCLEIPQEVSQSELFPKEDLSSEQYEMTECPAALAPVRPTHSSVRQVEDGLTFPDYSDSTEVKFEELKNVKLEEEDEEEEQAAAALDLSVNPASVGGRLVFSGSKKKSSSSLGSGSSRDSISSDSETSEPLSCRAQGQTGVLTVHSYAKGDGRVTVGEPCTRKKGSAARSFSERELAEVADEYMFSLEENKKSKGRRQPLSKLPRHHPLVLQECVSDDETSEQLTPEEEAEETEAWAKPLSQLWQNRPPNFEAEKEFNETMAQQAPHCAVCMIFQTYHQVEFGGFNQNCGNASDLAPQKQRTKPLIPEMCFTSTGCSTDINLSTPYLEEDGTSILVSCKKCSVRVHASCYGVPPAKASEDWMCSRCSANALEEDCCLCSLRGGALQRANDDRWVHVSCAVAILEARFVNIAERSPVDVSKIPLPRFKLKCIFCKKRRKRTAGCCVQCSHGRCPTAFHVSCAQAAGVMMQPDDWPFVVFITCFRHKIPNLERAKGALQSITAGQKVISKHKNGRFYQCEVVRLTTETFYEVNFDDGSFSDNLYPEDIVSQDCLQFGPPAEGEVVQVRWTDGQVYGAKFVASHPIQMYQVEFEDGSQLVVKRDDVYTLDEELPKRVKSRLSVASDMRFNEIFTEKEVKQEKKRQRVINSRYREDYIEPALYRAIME
HP1b chromo inh: HTS for Inhibitors of HP1-beta Chromodomain Interactions with Methylated Histone Tails | 390,000 tested, 0.56% active | Chromobox protein homolog 1 (Homo sapiens), P83916 | Potency, µM (top dose mostly 114 µM), most hits filed as inhibitors | AlphaScreen HP1-beta / biotin-H3K9me3 peptide binding | AID 540317, 2011; also: nearly all actives have a fitted effect of over 70% in size
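AlphaScreen: HP1-beta (50 nM) preformed 30 min with biotin-H3(1-18)K9me3 peptide (50 nM) in PBS pH 7.4, 0.01% Tween-20. Compound added for 30 min at RT, then streptavidin donor/nickel chelate acceptor beads (10 ug/mL) for 30 min.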
Of the large screens only hits and unclear results are named; the others gave an inactive call; ! = a repeat was not active. Calls follow the shape of the dose curve; as a rule, active = well fitted curve in the direction sought with a large enough effect; inconclusive = small, poorly fitted or top-dose-only effect, or another doubt; inactive = no such curve, though single readings can be large; an effect the other way counts as inactive or inconclusive.

Cc1ccc(-c2nc(C)c(CCNC(=O)C(=O)Nc3ccc(C)c(Cl)c3)s2)cc1	none (no result: Sfp inh)
O=C(NCc1ccccn1)c1nc(Cn2cc([N+](=O)[O-])cn2)no1	none
O=S(=O)(c1ccccc1)c1nc(Nc2ccccc2N2CCOCC2)sc1Cl	G9a block 25µM, JMJD2A Tudor 32µM, HP1b chromo inh inconclusive
Cc1ccc(CCCOC(=O)C[N+]2(C)CCOCC2)cc1	G9a block 10µM, Sfp inh inconclusive, JMJD2A Tudor 35.5µM
CCN(Cc1ccccc1)C(=O)Cn1c(=O)n(-c2ccc(Cl)c(Cl)c2)c(=O)c2c(C)c(C(=O)N(C)C)sc21	BAZ2B inh inconclusive (no result: Sfp inh)
N#C/C(=C\c1ccc(O)c(O)c1)C(=O)NCCCCc1ccccc1	Sfp inh 79µM (no result: G9a block, BAZ2B inh, JMJD2A Tudor, HP1b chromo inh)
CN(Cc1cccc([N+](=O)[O-])c1)Cc1cccc2ccccc12	none (no result: G9a block)
CCC(C(=O)NC1CCCCC1)n1c(SCc2cccc(F)c2)nc2ccncc21 (stereo not drawn)	G9a block inconclusive
OC(CN1CCN(c2ccccc2)CC1)Cn1c2ccccc2c2ccccc21 (stereo not drawn)	G9a block 32µM, BAZ2B inh inconclusive, JMJD2A Tudor inconclusive
COc1cc(NC(=O)c2nnn(CC(=O)Nc3ccccc3)c2N)cc(OC)c1	none (no result: Sfp inh)
CCOc1ccc(CN(CCc2ccc3c(c2)OCO3)Cc2cc(OC)cc(OC)c2)cc1	G9a block 1.4µM, BAZ2B inh inconclusive, JMJD2A Tudor 4µM, HP1b chromo inh inconclusive (no result: Sfp inh)
O=C(O)c1cccc(S(=O)(=O)Nc2ccc(-c3ccccc3)cc2)c1	none (no result: G9a block, BAZ2B inh, Sfp inh)
Cc1sc2nc(CN3CCOCC3)nc(NCCc3ccccc3)c2c1C	JMJD2A Tudor inconclusive
CCN(CC)c1ccc(NC(=O)CN2C(=O)c3cccnc3Oc3ccccc32)c(C)c1	G9a block 8.9µM, BAZ2B inh inconclusive, JMJD2A Tudor inconclusive (no result: Sfp inh)
O=C(Nc1cccc(C(=O)N2CCOCC2)c1)c1ncn[nH]1	BAZ2B inh 20µM, JMJD2A Tudor 28µM
c1ccc(-c2ccc(-c3ccncn3)cc2)cc1	none (no result: G9a block, BAZ2B inh, Sfp inh)
NS(=O)(=O)c1ccc(CCNC(=O)CCCCCNc2nc(=S)[nH]c3ccccc23)cc1	G9a block 50.1µM (no result: JMJD2A Tudor, HP1b chromo inh)
Cc1ccccc1S(=O)(=O)NC1OC(=O)C(Cl)=C1Cl (stereo not drawn)	BAZ2B inh inconclusive, JMJD2A Tudor inconclusive
CCOc1cc2[nH]c(=S)n(CCN3CCC(C)CC3)c(=O)c2cc1OCC	none
CCCCN(C(=O)CSc1nnnn1C)c1c(N)n(Cc2ccccc2)c(=O)[nH]c1=O	none
CN(Cc1ccco1)c1ncnc2ccc(-c3cccc(NS(C)(=O)=O)c3)cc12	none (no result: BAZ2B inh, JMJD2A Tudor, HP1b chromo inh)
COc1ccc(CNS(=O)(=O)c2ccc3c(c2)C(C)(C)C(=O)N3C)cc1OC	none (no result: Sfp inh)
Cc1ccccc1OCC(=O)N/N=C/c1ccc(N2CCOCC2)o1	BAZ2B inh inconclusive, Sfp inh 20µM, JMJD2A Tudor inconclusive
CC1(C)CC(=O)C(Sc2ccccc2C(=O)O)=C(O)C1	G9a block inconclusive, JMJD2A Tudor 25.1µM
COc1ccccc1CC(=O)OCC(=O)N1CCN(c2ccc(F)cc2)CC1	none (no result: G9a block, BAZ2B inh, Sfp inh)
O=C(/C(Br)=C/Nc1cc(Cl)ccc1Cl)C(F)(F)F	G9a block 10µM, BAZ2B inh inconclusive, JMJD2A Tudor inconclusive
CCOc1ccccc1OCC(=O)Nc1ccc(S(=O)(=O)N(C)C)cc1	none (no result: BAZ2B inh)
Cc1nc(N2CCOCC2)c2c(C(=O)Nc3cccc(C(F)(F)F)c3)c(C)oc2n1	none (no result: Sfp inh)
O=C(CSC1=NNC(c2ccccn2)S1)Nc1ccc(C(F)(F)F)cc1 (stereo not drawn)	BAZ2B inh 56µM, JMJD2A Tudor 40µM
Cc1cc(C)c(NC(=O)CN(C)CC(=O)Nc2cccc(S(=O)(=O)N(C)c3ccccc3)c2)c(C)c1	JMJD2A Tudor 7.1µM, HP1b chromo inh inconclusive (no result: G9a block, BAZ2B inh, Sfp inh)
CCOC(=O)C1CCCN(C(=O)c2ccccc2NC(=O)c2nsc3ccccc23)C1 (stereo not drawn)	none (no result: Sfp inh)
O=C(O)c1cc(N/N=C/c2c(O)ccc3ccccc23)ccc1Cl	G9a block 20µM, BAZ2B inh 40µM, JMJD2A Tudor inconclusive, HP1b chromo inh inconclusive
COc1cc([N+](=O)[O-])cc(/C=N/NC(=O)Cn2nccc2C)c1O	BAZ2B inh 45µM
O=C(CC1SC(=O)N(c2ccccc2)C1=O)Nc1cccc2ccccc12 (stereo not drawn)	G9a block inconclusive, Sfp inh 20µM
COc1ccc(/C(O)=C2/C(=O)C(=O)N(CC3CCCO3)C2c2cccc(O)c2)cc1 (stereo not drawn)	G9a block inconclusive, JMJD2A Tudor 50µM
O=C(NC1CCN(C(=S)Nc2ccccc2Cl)CC1)C1CCCCC1	none
COc1cccc(CN2CCNC(=O)C2CC(=O)NCCn2ccc3ccccc32)c1OC (stereo not drawn)	G9a block 39.8µM, BAZ2B inh inconclusive, JMJD2A Tudor inconclusive
Cc1cccc(-n2ccnc2SCC(=O)O)c1C	none
O=[N+]([O-])c1cc(Cl)cc(C2=NCCN2)c1	G9a block 35.5µM
COc1cc(OC)cc(C(=O)NCCNC(=O)c2ccccc2)c1	none
COc1cc2c(=O)n(CCCN3CCOCC3)c(=S)[nH]c2c(OC)c1OC	G9a block 12.6µM, JMJD2A Tudor 31.6µM
CCOc1ccccc1NC(=O)C(NCCc1ccc(OC)cc1)c1ccccc1 (stereo not drawn)	BAZ2B inh 50µM, Sfp inh inconclusive (no result: G9a block)
O=C(CCCn1c(SCC(=O)c2ccc(O)c(O)c2)nc2ccccc2c1=O)NCC1CCCO1 (stereo not drawn)	G9a block 35.5µM, BAZ2B inh inconclusive, JMJD2A Tudor 31.6µM
CCOC(=O)c1noc2nc(C)n(CC(=O)Nc3cccc(OC)c3)c(=O)c12	none (no result: Sfp inh)
O=c1c2c3c(sc2n(CCN2CCCCC2)c(=O)n1Cc1ccco1)CCCCC3	G9a block 50µM, JMJD2A Tudor inconclusive
O=C(Nc1ccc(S(=O)(=O)Nc2ccccn2)cc1)c1cccc(Br)c1	none (no result: G9a block)
O=C(NNc1ccc([N+](=O)[O-])cc1[N+](=O)[O-])C1C2CCCCC21 (stereo not drawn)	G9a block inconclusive
Cc1ccccc1NC(=S)c1nc2ccccc2[nH]1	BAZ2B inh 11µM, JMJD2A Tudor inconclusive
COc1cccc2c1C(=O)c1c(O)c3c(c(O)c1C2=O)C[C@@](O)(C(=O)CO)C[C@@H]3O[C@H]1C[C@H](N)[C@H](OC2CCCCO2)[C@H](C)O1 (stereo partly drawn)	none (no result: BAZ2B inh, JMJD2A Tudor, HP1b chromo inh)
